Among the data in PubChem BioAssay AID463173 (ICCB-Longwood Screening Facility, Harvard Medical School, 2010) are survival values, retold here.

Out of some 52,000 compounds screened, about 4,300 (8.3%) were called active. Cut-off read from the data, not from the text of the source: active = survival mostly below about 52% (no sharp cut-off); inactive = mostly above about 56%. The full list was thinned out, with actives kept by preference.

The test deals with DeltatarO mutant. Kind of test: growth inhibition of S. aureus wild type versus tarO mutant, primary screen, teichoic acid synthesis inhibitors, RN4220, OD600 (AID 463173). Conditions: OD600, 18 h, stronger effect = lower value, screened at 18.75 µg/mL (by protocol).
Take `CCCS(=O)(=O)Nc1cccc(-c2cn3ccsc3n2)c1`: the survival is 134% (inactive).
As for `O=C(CN1CCN(c2ncccn2)CC1)N(Cc1ccccc1)c1ccc(F)cc1`, the figure is 78% (inactive); as for `Cc1nc2c3ccccc3nc(NNC(=O)CCC(=O)N3CCN(c4cccc(Cl)c4)CC3)n2n1`, 107% (inactive); as for `O=C(Nc1nc2n(n1)C(c1ccccc1)C=C(c1ccc(Cl)cc1)N2)c1ccco1` (configuration not stated), 42% (inactive).
As for `N#Cc1nc(/C=C/c2ccc(F)cc2)oc1N1CCCCC1`, the figure is 93% (inactive); as for `COC(=O)c1cccc(NC(=O)C2CCN(S(=O)(=O)Cc3ccccc3)CC2)c1C`, 77% (inactive).
As to `CC(=O)c1ccc(NC(=O)CSc2nc(=O)n(Cc3ccccn3)c3c2CCC3)cc1`, the survival is 67% (inactive).
As for `Cc1nn(C(=O)c2ccc(Br)cc2)c(C)c1S(=O)(=O)N1CCOCC1`, the figure is 79% (inactive).
Then `O=S(=O)(NCc1ccco1)c1ccc(-c2ccc(S(=O)(=O)NCc3ccco3)cc2)cc1`, with 64% (inactive); and `CCN(C(=O)Cc1c(C(=O)O)[nH]c2ccccc12)c1ccc(OC)cc1`, with 65% (inactive).
Then `O=C(Nc1c(Cl)cccc1Cl)c1cccc2c1C(=O)N(C1CCCCC1)C2`, with 78% (inactive); and `CCN1CCN(Cc2c(C)[nH]c3c(C)cc(C)cc3c2=O)CC1`, with 59% (inactive); and `O=C(/C=N/O)NCCN1CCCCC1`, with 98% (inactive).
With `CCOC(=O)c1c(C)[nH]c(C)c1S(=O)(=O)N1CCCC(C(=O)N2CCN(c3ccccc3F)CC2)C1` (configuration not stated), the survival was 84% (inactive).
Consider `COc1ccc(C(=O)Nc2nnc(S(=O)(=O)N(C)c3ccc(Cl)cc3)s2)cc1OC`, for which the survival was 83% (inactive).
Consider `COc1cc(-c2ccno2)ccc1S(=O)(=O)N1CCN(c2ccccc2)CC1`, for which the survival is 72% (inactive).
As for `Cc1ccccc1OCc1ccc(-c2nc(C#N)c(NCc3cccnc3)o2)o1`, the figure is 43% (active); as for `O=C(NCCc1ccccc1)c1ccc2nc(CCc3ccccc3)oc2c1`, 32% (active).
As for `CC(C)NC(=O)Cc1ccc(Br)cc1`, the figure is 80% (inactive); as for `CCOc1ccc(CCNC(=O)CCCc2nnc3n(CCCOC)c(=O)c4sccc4n23)cc1`, 91% (inactive); as for `CCOC(=O)c1c(C)sc(-c2c(-c3cc(C)ccc3C)[nH]c3c2c(=O)[nH]c(=O)n3C)c1O`, 40% (active).
As for `O=C(Cn1c(-c2cccs2)cc2ccccc21)NCCCN1CCN(c2ccccc2F)CC1`, the figure is 69% (inactive); as for `Cc1ccc(C(C)C)c(OCC(=O)Nc2cccc(-c3nc4ncccc4o3)c2)c1`, 2% (active); as for `O=C1CSC(=S)N1C1CCS(=O)(=O)C1` (configuration not stated), 97% (inactive).
For the compound `CC(C)OCCCNC(=O)c1ccc(-n2c(-c3ccccc3)cc3c2CCCC3)cc1`, the survival was 75% (inactive).
As for `CCc1nn2c(=O)cc(COC(=O)c3ccccc3NC(=O)COc3ccc(C)c(C)c3)nc2s1`, the figure is 87% (inactive); as for `COc1ccc(-c2ccc3c(N)c(C(=O)c4ccc(OC)c(OC)c4)sc3n2)cc1`, 52% (inactive).
As for `CC(=O)c1ccc(N2CCN(C(=O)NCc3noc4ccc(C)cc34)CC2)cc1`, the survival is 45% (inactive).
As for `COCCCNC(=O)c1cc2c(=O)oc3ccc(C)cc3c2s1`, the figure is 68% (inactive).
Then `CCn1cc(C(=O)NCc2ccc(F)cc2)c(=O)c2cc(S(=O)(=O)N(C)C)ccc21`, with 81% (inactive); and `Cc1ccc(CCNC(=O)CCSCc2ccccc2F)cc1`, with -4% (active).
As for `COc1cccc(CNC(=O)CSc2ccc(-c3sc(-c4ccccc4)nc3C)nn2)c1`, the survival is 26% (inactive).
Then `COC(=O)c1ccc([C@H]2Nc3ccc(S(=O)(=O)Nc4cccc(C)c4)cc3[C@H]3C=CC[C@H]32)cc1`, with 50% (inactive).
As for `COc1cccc2c(=O)cc(C)[nH]c12`, the figure is 88% (inactive); as for `CCOc1ccc(-n2nc(CO)c(C(=O)NCC(c3ccccc3)c3ccccc3)n2)cc1`, 48% (inactive).
Then `Cc1cc(C)cc(-n2c(SCC(=O)N3CCCC3)nc3c([nH]c4ccccc43)c2=O)c1`, with 89% (inactive).
Turning to `CCOc1cc(Cl)c(S(=O)(=O)n2cc(C)nc2CC)cc1Cl`, the survival is 3% (active).
As for `CCSc1nc(-c2ccc(Cl)cc2)nc2c1Cc1c(CO)cnc(C)c1O2`, the survival was 39% (active).
Turning to `CC1CCN(C(=O)C(C)Sc2nnc3c(n2)[nH]c2ccccc23)CC1` (configuration not stated), the survival is 102% (inactive).
On to `COc1ccc(-n2c(-c3ccco3)nc3c(cnn3-c3ccc(C)cc3)c2=O)cc1`, for which the survival was 73% (inactive).
On to `CC(=O)c1ccc(NC(=O)c2cc(-c3ccc4c(c3)OCO4)on2)cc1`, for which the survival was 67% (inactive).
In the case of `Cc1ccc(CNC(=O)CSCc2nc(-c3ccc(Cl)cc3)oc2C)cc1`, the survival was 66% (inactive).
Regarding `CCCN(CCC)S(=O)(=O)c1ccc(C(=O)N2CCn3c4c(c5cc(C)ccc53)CCCC42)cc1` (configuration not stated), the survival is 58% (inactive).
For `Cc1ccc(-c2noc(-c3ccc(NCC4CCCO4)c([N+](=O)[O-])c3)n2)cc1` (configuration not stated), the survival was 74% (inactive).
Regarding `CCc1ccc(-c2cc(C)no2)cc1S(=O)(=O)N1CCN(c2cccc(Cl)c2)CC1`, the survival is 89% (inactive).
Then `CN(C)c1ccc(CN(Cc2ccco2)C(=O)COc2ccc(F)cc2)cc1`, with 91% (inactive).
On to `COCCCNC(=O)CCC(=O)N1Cc2ccccc2Oc2ncccc21`, for which the survival is 84% (inactive).
As for `CCSc1nc(-c2ccccc2OC)nc2c1Cc1c(CO)cnc(C)c1O2`, the figure is 80% (inactive); as for `COc1ccc(OC)c(CNC(=O)c2c(C)oc3ncn(CC(C)C)c(=O)c23)c1`, 89% (inactive); as for `CCC(C)NC(=O)c1c(-c2ccccc2)c(-c2ccccc2)nn(C)c1=O` (configuration not stated), 50% (inactive).
As for `COC(=O)c1ccc(-n2c(/C=C/c3cc(OC)c(OC)c(OC)c3)nc3cc(Cl)ccc3c2=O)cc1`, the figure is 80% (inactive); as for `CC(C(=O)NCc1ccco1)N1C(=O)c2ccccc2C1=O` (configuration not stated), 57% (inactive); as for `O=C(/C=C/c1ccco1)NC(=S)NC1CCCCC1`, 115% (inactive).
Then `COc1cccc(CNC(=O)CN2C(=O)N(c3cccc(Cl)c3)S(=O)(=O)c3ccccc32)c1OC`, with 72% (inactive).
As to `CCN(c1ccccc1)S(=O)(=O)c1nnc(NC(=O)C(C)Oc2ccccc2)s1` (configuration not stated), the survival is 43% (inactive).
Regarding `Cc1ccc(S(=O)(=O)Cc2ccc(C(=O)N3CCN(c4cccc(Cl)c4)CC3)o2)cc1`, the survival is 75% (inactive).
Then `O=C1C(c2ccc(C(F)(F)F)cc2)=C(Nc2ccc(Cl)cc2)c2ccccc21`, with 63% (inactive).
Then `C=Cc1ccc(Cn2c(=O)cc(C)c3c(C)nn(C)c32)cc1`, with 8% (active); and `CCOc1cc(C(=O)OCc2cc(=O)n3c(C)csc3n2)cc(OCC)c1OCC`, with -1% (active); and `CCN(CC)C(=O)Cn1cc(SCC(=O)Nc2ccccc2F)c2ccccc21`, with 103% (inactive).
Then `CC(C)Oc1ccc(CSCCN)cc1`, with 90% (inactive).
As to `Clc1cccc(CNNc2nc(N3CCCCC3)nc(N3CCCCC3)n2)c1`, the survival is 98% (inactive).
Then `COc1ccc(OC)c(NC(=O)CN2CCCN(Cc3ccccc3Cl)S2(=O)=O)c1`, with 128% (inactive); and `COc1ccc(C2CC(=O)Nc3c2c(=O)[nH]c2nc4ccccc4n32)cc1OC` (configuration not stated), with 133% (inactive).
Turning to `CCS(=O)(=O)N1CCc2cc(C(=O)N3CCN(c4ccccc4)CC3)ccc21`, the survival was 69% (inactive).
Then `CC(C)CC(=O)Nc1ccc(Cl)c(-c2nc3ccccc3[nH]2)c1`, with 39% (active).
Then `O=c1[nH]c2ccc(S(=O)(=O)NC3CCCCC3)cc2[nH]1`, with 62% (active); and `Cc1ccc(NC(=O)Cn2c(=O)n(CCC(=O)NCc3ccc4c(c3)OCO4)c(=O)c3sccc32)c(C)c1`, with 87% (active); and `CCOC(=O)c1cccc(NC(=O)c2cnn(-c3ccccc3)c2-n2cccc2)c1`, with 80% (inactive).
For the compound `COc1ccc(Cn2c(C(=O)O)c(CNCc3cccs3)c3ccc(C)cc32)cc1`, the survival is 89% (inactive).
Take `Cc1ccc(NS(=O)(=O)c2ccc3nc(-c4ccccc4)[nH]c3c2)c(Br)c1`: the survival is 79% (inactive).
As for `Cc1ccccc1N1CCN(S(=O)(=O)c2nnc(NC(=O)c3ccccc3)s2)CC1`, the survival was 26% (active).
`Cc1c(Cl)cccc1-n1ncc(C(=O)N2CCOCC2)c1C1CCN(C(=O)OC(C)(C)C)CC1`: the survival was 103% (inactive).
As for `COc1ccc(CNC(=O)c2nc(S(=O)(=O)Cc3ccccc3)ncc2Cl)cc1`, the figure is 18% (active).
Then `COC(=O)CN1C(=O)C(C)(C)c2cc(S(=O)(=O)Nc3ccc(C(C)C)cc3)ccc21`, with 79% (inactive); and `O=C(Nc1onc2c1CCCC2)c1ccc(Cl)cc1`, with 77% (inactive); and `Cc1cc(=O)[nH]c2c(C)c(Cl)ccc12`, with 93% (inactive).
Regarding `CCOC(=O)c1c(NC(=O)CSc2cn(CCNC(=O)c3ccc(OCC)cc3)c3ccccc23)sc2c1CCC2`, the survival was 91% (inactive).
`CCC(C)c1ccc2oc(-c3ccc(NC(=O)c4cc5ccccc5o4)cc3)nc2c1` (configuration not stated): the survival is 46% (active).
Then `COc1ccccc1CNC(=O)c1ccc2c(c1)sc1nc(-c3ccc(F)cc3)cn12`, with 63% (inactive); and `COc1ccc2c(c1)CCc1c(C(=O)Nc3ccc(OC)cc3OC)noc1-2`, with 180% (inactive).
As for `CCc1nc2ccc(C(=O)NCCc3ccc(OC)cc3OC)cc2nc1CC`, the figure is 68% (inactive).
With `CCN(c1ccccc1)c1ncnc2c1cnn2-c1ccc(OC)cc1`, the survival is 52% (active).
Then `O=C(NCCc1ccc(Cl)cc1)c1ccc(CS(=O)Cc2cccc(Cl)c2)o1` (configuration not stated), with 38% (active).
Turning to `COc1ccc(Nc2oc(-c3ccc(COc4ccccc4)o3)nc2C#N)cc1`, the survival is 100% (inactive).
As for `O=C(Nc1nnc(S(=O)(=O)N2CCCC2)s1)c1ccc(F)cc1`, the survival is 111% (inactive).
As for `Oc1ccccc1-c1nc(/C=C/c2ccc(F)cc2)no1`, the figure is 79% (inactive).
